# From PubChem BioAssay
# Activity calls are given as the source filed them. Unless noted, the rule behind the calls is not given here.
# How the values were obtained:
# [1] = system: XIP peptide (Xip251-270) binding; test: XIP fragment 251-270 binding compounds – biochemical, small-molecule microarray, fluorescence 635/667 nm, 0.1 µg/mL protein, primary screen (AID 1182); details: fluorescent protein binding, 635 nm, higher = more signal, called active from +8 up or from −8 down
# XIP peptide (Xip251-270) = test: compounds binding XIP fragment 251-270 – biochemical, small-molecule microarray, fluorescence 635/667 nm, 0.5 µg/mL protein, primary screen (AID 1183); details: fluorescence 635 nm, higher = more signal
# [2] = blood-stage malaria parasite viability loss – strain 3D7, DAPI fluorescence, 100 nL, primary screen (AID 1184);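 note: parasites grown inside human red blood cells in medium with human serum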; details: P. falciparum 3D7 growth, 3 d, higher = more signal
# [3] = molecular target: Homeobox protein Hox-A13 (Mus musculus) (UniProt Q62424); test: disruptors of Hoxa13 oligonucleotide interaction – biochemical, fluorescence polarization, labeled oligonucleotide, primary screen (AID 1185); details: Hoxa13:DNA binding, 15 min, higher = more signal, called active from +8 up or from −8 down
# Homeobox protein Hox-A13 (Mus musculus), sequence (Q62424 whole entry, looked up): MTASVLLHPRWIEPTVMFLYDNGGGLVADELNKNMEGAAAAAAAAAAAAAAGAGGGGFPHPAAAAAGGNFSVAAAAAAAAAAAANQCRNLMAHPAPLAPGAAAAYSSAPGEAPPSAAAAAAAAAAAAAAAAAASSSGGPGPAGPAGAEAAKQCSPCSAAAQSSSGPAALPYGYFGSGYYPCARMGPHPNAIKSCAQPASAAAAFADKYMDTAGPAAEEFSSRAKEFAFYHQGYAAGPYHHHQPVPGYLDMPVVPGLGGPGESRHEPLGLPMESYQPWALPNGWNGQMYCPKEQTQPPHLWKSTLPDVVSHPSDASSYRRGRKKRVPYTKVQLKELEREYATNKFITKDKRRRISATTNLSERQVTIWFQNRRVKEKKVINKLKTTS
# [4] = blockers of DNA damage checkpoint Chk1 activation – imaging, HeLa, hydroxyurea, phospho-Chk1 antibody, percent positive cells, primary screen (AID 1186); details: hydroxyurea-induced phospho-Chk1 immunofluorescence imaging, higher = more signal
# [5] = blockers of DNA damage checkpoint Chk1 activation – imaging, HeLa, hydroxyurea, phospho-Chk1 nuclear intensity, primary screen (AID 1187); details: hydroxyurea-induced phospho-Chk1 immunofluorescence imaging, higher = more signal
Compound,composite z-score [1],composite z-score (XIP peptide (Xip251-270)),z-score [2],z-score [3],z-score [4],z-score [5]
O=C1C[C@@](C(=O)NCC(F)(F)F)(c2ccc([N+](=O)[O-])cc2)[C@@H](c2ccc(CO)cc2)N1CC12CC3CC(CC(C3)C1)C2,1.13 (inactive),0.709,-1.43,-4.42 (inactive),-0.123 (inactive),-0.661 (inactive)
O=C1NC(=O)C2C1C=CC(C(O)c1ccccn1)N2Nc1ccc(Cl)cc1Cl (stereo unspecified),0.628 (inactive),0.326,0.358,-4.45 (inactive),-0.133 (inactive),-0.18 (inactive)
COc1ccc([Si](C)(C)[C@H]2[C@H](CC(=O)N3CCC[C@H]3CO)O[C@@]3(C(=O)N(Cc4ccc(N5CCC5=O)cc4)c4ccccc43)[C@@H]2C)cc1,1.18 (inactive),0.709,-0.986,-3.74 (inactive),0.312 (inactive),-0.36 (inactive)
O=C(NCCN1CCOCC1)[C@@H]1c2ccccc2C(=O)N(Cc2ccccc2)[C@H]1c1ccc(CO)cc1,-0.181 (inactive),-0.314,0.681,-3.79 (inactive),-0.697 (inactive),-0.974 (inactive)
O=C1C2C=CC(C(O)c3cccc(O)c3)N(Nc3ccccc3)C2C(=O)N1c1ccccc1 (stereo unspecified),-0.234 (inactive),0.214,-0.267,-1.18 (inactive),0.293 (inactive),0.126 (inactive)
COc1ccc(C(O)C2C=CC3C(=O)N(c4ccccc4)C(=O)C3N2Nc2ccccc2)cc1 (stereo unspecified),0.348 (inactive),0.572,0.913,-3.76 (inactive),0.0679 (inactive),-0.392 (inactive)
C=C(C)C1CCC(C(O)C2C=CC3C(=O)N(C)C(=O)C3N2Nc2cc(OC)c(OC)c(OC)c2)CC1 (stereo unspecified),0.287 (inactive),0.596,-0.593,-5.2 (inactive),-0.113 (inactive),-0.431 (inactive)
C=C(CCCC)C(=O)CC[C@H](OC(=O)c1ccccc1-c1ccccc1C(=O)O)c1ccccc1OCCO,0.267 (inactive),0.0422,-2.61,-5.63 (inactive),-0.309 (inactive),-0.102 (inactive)
CN(C)C(=O)[C@@]1(CCC(=O)OC(C)(C)C)N=C(c2ccc(OCCCO)cc2)O[C@H]1c1ccccc1CN=[N+]=[N-],1.14 (inactive),0.316,-2.32,-5.91 (inactive),0.234 (inactive),0.422 (inactive)
C=C(CCCC)C(=O)CC[C@@H](OC(=O)c1cccnc1)c1ccc(OCCO)cc1,0.408 (inactive),0.713,-2.28,-3.82 (inactive),1.27 (inactive),1.21 (inactive)
CCOC(=O)C1=C[C@@H](c2ccccc2)N(S(=O)(=O)c2ccc(C)cc2)[C@H]1c1ccccc1,0.598 (inactive),0.303,-0.346,0.0724 (inactive),0.667 (inactive),0.529 (inactive)
COC(=O)[C@@]1(Cc2ccccc2CN=[N+]=[N-])N=C(c2ccc(OCCCO)cc2)O[C@H]1c1ccccc1CN=[N+]=[N-],0.192 (inactive),0.723,-2.2,0.87 (inactive),-0.598 (inactive),-0.223 (inactive)
CC=CC(O)C1C=CC2C(=O)NC(=O)C2N1Nc1ccccn1 (stereo unspecified),2.39 (inactive),0.684,-0.0521,-1.1 (inactive),0.517 (inactive),0.359 (inactive)
O=C1C2C=CC(C(O)c3cc(C(F)(F)F)cc(C(F)(F)F)c3)N(Nc3ccccc3F)C2C(=O)N1c1ccccc1 (stereo unspecified),1.22 (inactive),0.481,0.915,-2.39 (inactive),0.563 (inactive),0.544 (inactive)
CCCNC(=O)[C@@]1(C)c2ccccc2C(=O)N(Cc2ccccc2)[C@H]1c1ccc(CO)cc1,0.952 (inactive),0.355,-0.804,-1.91 (inactive),-0.558 (inactive),-0.579 (inactive)
CCOC(=O)C[C@H]1[C@H](OC(=O)c2ccc(C(=O)c3ccccc3)cc2)[C@@H](NC(=O)CC(C)C)c2cc(OCCCO)ccc2N1C(=O)Cc1ccc(OC)cc1,0.595 (inactive),0.396,-0.241,-3.06 (inactive),0.291 (inactive),-0.261 (inactive)
COc1ccc([Si](C)(C)[C@H]2[C@H](CCO)O[C@@]3(C(=O)N(Cc4ccccc4)c4ccc(N5CCOC5=O)cc43)[C@@H]2C)cc1,0.16 (inactive),0.52,-1.75,-3.27 (inactive),-0.796 (inactive),-0.721 (inactive)
O=c1cccc(-c2ccco2)o1,-0.103 (inactive),0.337,2.05,-1.92 (inactive),0.0593 (inactive),-0.106 (inactive)
CN(C)CCCNC(=O)[C@@H]1c2ccccc2C(=O)N(C2CCCCC2)[C@H]1c1ccc(CO)cc1,2.33 (inactive),0.834,-1.99,1.8 (inactive),0.208 (inactive),0.393 (inactive)
[N-]=[N+]=NCc1ccccc1C[C@@]1(C(=O)N2CCCCC2)N=C(c2ccc(OCCCO)cc2)O[C@@H]1c1ccccc1CN=[N+]=[N-],0.0378 (inactive),-0.0651,-2.55,0.301 (inactive),-0.382 (inactive),-0.903 (inactive)
C=CCNC(=O)[C@H]1[C@@H]2C(=O)O[C@@H](c3ccccc3)[C@@H](c3ccccc3)N2[C@@H](c2ccc(OCCO)cc2)[C@]12C(=O)Nc1ccc(C#CCNC(N)=O)cc12,0.952 (inactive),0.512,-1.13,-3.66 (inactive),0.0622 (inactive),0.183 (inactive)
COc1ccc(C(O)C2C=CC3C(=O)N(c4ccccc4)C(=O)C3N2Nc2ccccc2F)cc1 (stereo unspecified),1.11 (inactive),0.857,0.571,-3.05 (inactive),-0.296 (inactive),-0.741 (inactive)
NC(=O)[C@H]1[C@@H]2C(=O)O[C@@H](c3ccccc3)[C@@H](c3ccccc3)N2[C@@H](c2ccc(O)cc2)[C@]12C(=O)Nc1ccc(C#CC3=CCCCC3)cc12,0.875 (inactive),-0.0283,-0.88,-1.08 (inactive),-0.165 (inactive),-0.348 (inactive)
COCC(=C=CC[C@@H](O)c1ccc(OCCO)cc1)CCO,0.474 (inactive),0.429,-1.46,-3.22 (inactive),-0.321 (inactive),0.301 (inactive)
COCCOC(=O)N1C(=O)[C@@]2(c3cc(C#CCNC(N)=O)ccc31)[C@H](c1ccc(O)cc1)N1[C@H](c3ccccc3)[C@H](c3ccccc3)OC(=O)[C@H]1[C@@H]2C(=O)N1CCN(c2ncccn2)CC1,0.237 (inactive),0.796,-1.71,0.0468 (inactive),-0.11 (inactive),-0.184 (inactive)
[N-]=[N+]=NCc1ccccc1[C@@H]1OC(c2ccc(OCCCO)cc2)=N[C@]1(Cc1ccccc1N=[N+]=[N-])C(=O)NCCN1CCOCC1,0.24 (inactive),0.878,-2.45,-4.64 (inactive),-0.276 (inactive),-0.22 (inactive)
